Assay outcomes deposited in PubChem by National Center for Advancing Translational Sciences (NCATS).
HCMV inh = qHTS Assay for inhibitors of the human cytomegalovirus (HCMV); HFF cells, HCMV-luciferase reporter, 72 h; hits give low values; activity change, negative = inhibition, % at 57.5 µM; hit rate 4.5% among 410,000; in the data active = activity change below about -60%; inconclusive = no clear call, values can overlap the other calls; inactive = above about -39%
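After 16 h attachment at 37C, HFF cells received test compound and HCMV-luciferase (1 PFU/cell); reporter luminescence read 72 h later, data normalized against buffer-only and known inhibitor Salinomycin.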
Lassa entry inh = qHTS for Inhibitors of binding or entry into cells for Lassa Virus | hit rate 1.2% among 300,000 | AID 540256, 2011 | Potency, µM (doses to about 37.9 µM), usual class: inhibitors | Lassa virus pseudotype entry inhibition, cell reporter; calls by dose curve; tested in HEK293 cells; note: nearly all actives have a fitted effect of over 50% in size
FMDV antiviral = High Throughput Screening for Foot and Mouth Disease Virus Antivirals. FMDV antiviral cell-based qHTS. Potency, µM (doses to about 57.9 µM), usual class: inhibitors. hit rate 1.2% among 410,000. AID 1159524, 2015; calls by dose curve; tested in HEK293T cells; note: read-out not given here; nearly all actives have a fitted effect of over 45% in size
MARV entry inh = qHTS for inhibitors of binding or entry into cells for Marburg Virus | Marburg virus pseudotyped entry inhibition, cell reporter | Potency, µM (series often up to 37.8 µM), usual class: inhibitors | hit rate 1.8% among 300,000 | AID 540276, 2011; calls by dose curve; tested in HEK293 cells
Numbers stand for hits; – = inactive; ? = inconclusive; · = not tested or not shown; + = active, no number. A selection: hits, their analogues and other compounds. The true share with any hit is near 6.2%.

SMILES	HCMV inh	Lassa entry inh	FMDV antiviral	MARV entry inh
Cc1ccc(/C=N/NC(=O)CNC(=O)c2cccs2)cc1	–	·	–	·
O=C(Cn1cncn1)N/N=C/c1cc([N+](=O)[O-])ccc1O	–	·	–	·
O=C1c2ccccc2C(=O)N1CC(O)COCc1ccccc1 (stereo unspecified)	–	–	·	–
Cc1ccc(N(C)C(=O)N2CCN(S(=O)(=O)c3ccc(C)cc3)CC2)cc1	?	·	–	–
O=C1c2ccccc2C(=O)N1CCCP(=O)(O)CCc1ccccc1	–	–	–	–
CCOC(=O)C(C)CC(C)C(=O)N1CCOCCOCCN(C(=O)C(C)CC(C)C(=O)OCC)CCOCC1 (stereo unspecified)	–	–	–	–
CNc1nc2c(c(=O)n(C)c(=O)n2C)n1Cc1ccccc1	-65	–	?	?
CCN(CC(=O)Nc1ccc(NC(C)=O)cc1)C(=O)CCN1C(=O)c2cccc([N+](=O)[O-])c2C1=O	–	–	–	–
CCOC(=O)c1[nH]cnc1C(=O)Nc1cccc(Cl)c1	–	–	–	–
Cc1cc(NC(=S)N(Cc2ccc(Cl)cc2)Cc2ccc(C(=O)O)cc2)ccc1Cl	-62	·	–	·
COc1cc(NC(=O)c2ccccc2F)c(OC)cc1NC(=O)CN1CCOCC1	–	–	–	–
O=C(NNC(=O)c1cccc(O)c1)Nc1ccc([N+](=O)[O-])cc1	-96	–	–	–
N#CC1=C(S)N(c2ccccc2)C(c2ccc(-c3cccc(Cl)c3)o2)NC1=O (stereo unspecified)	–	–	–	–
Cc1nc(-c2ccccc2)nc(Cl)c1Cl	–	–	–	?
c1nc(N2CCCCC2)c2[nH]cnc2n1	-71	–	–	?
CCc1cccc(CC)c1NC(=S)NCCc1c(C)[nH]c2ccc(C)cc12	-93	?	–	?
O=C1CC(c2ccc3c(c2)OCO3)C2=C(CCCC2=O)N1 (stereo unspecified)	–	–	–	–
CC(=O)N/C(N)=N/c1nc2cc([N+](=O)[O-])ccc2o1	-66	?	–	?
Cc1nc(SCC(=O)N2CCN(c3ccccc3)CC2)c2oc3ccccc3c2n1	–	?	25µM	–
CCCCC(C(=O)NC1CCCC1)N(Cc1ccccc1)C(=O)c1snc(C(N)=O)c1N (stereo unspecified)	-61	?	–	?
COc1ccc(C(O)c2nc3ccccc3n2C)cc1OC (stereo unspecified)	-88	–	?	?
C#CCOCCOCCOCCNc1nc(N2CCN(C(=O)[C@H]([C@@H](C)CC)n3cc(CCCN=C(N)N)nn3)CC2)nc(N2CCN(C(=O)[C@H]([C@@H](C)CC)n3cc(CCCN=C(N)N)nn3)CC2)n1	·	–	·	–
CC(C)OC(=O)Nc1ccc(Oc2c(F)c(F)c(F)c(F)c2F)cc1	–	–	–	–
C=CCN1C(=O)/C(=C2/Sc3ccc(OC)cc3N2C)SC1=Nc1ccccc1	–	?	–	?
CCOc1ccccc1-c1ccc(C(=O)NCc2ccccc2)o1	–	7.3µM	–	–
SMILES	HCMV inh	Lassa entry inh	FMDV antiviral	MARV entry inh
C=CCSc1nnc(NC(=O)c2nc(SCC)ncc2Cl)s1	–	–	–	–
COCCN1C(=O)N(C)[C@@H](c2ccccc2)C(C(C)=O)=C1C	–	·	–	?
Cc1ccc(OCC(=O)NS(=O)(=O)c2ccc(Cl)cc2)cc1	–	–	–	?
CCN(CC)S(=O)(=O)c1ccc(C(=O)NCC2CCCCC2)cc1	–	7.1µM	–	–
CC(C)(C)OC(=O)N1CCC(c2c(C(=O)NCCN3CCCC3)cnn2-c2ccc(Cl)cc2)CC1	–	–	–	·
Cc1cnc(CNC(=O)c2ccc3nc([C@@H]4O[C@H](CO)[C@H](O)[C@H](O)[C@H]4O)[nH]c3c2)cn1	?	·	–	·
Cc1ccc(C(=O)NNC(=S)NC(=O)c2ccccc2)cc1	-85	?	–	–
O=C(CCN1C(=O)/C(=C/c2ccc(F)cc2)SC1=S)N[C@@H](CO)Cc1ccccc1	-64.5	·	–	·
CC(C)(C)c1csc(NNC(=O)c2ccc(Br)cc2)n1	-97	?	–	?
CC(CCCN1CCCC1)Nc1ccnc2cc(Cl)ccc12 (stereo unspecified)	?	–	–	3.55µM
CC(C)(C)c1ccc(C(=O)NNc2ncccc2-n2cccc2)cc1	-60	·	–	·
CSc1ccccc1NC(=O)COC(=O)CCc1ccccc1	-62	–	–	–
CC(=O)c1ccc(OCc2cc(C(=O)N3CC[C@@H]4CCCC[C@H]4C3)no2)cc1	–	?	–	?
CCOc1cc(Br)c(COc2ccc(C)nc2[N+](=O)[O-])cc1OCC	-90	?	–	?
COc1ccc(NS(=O)(=O)c2ccc3c(c2)C(C(C)C)C(=O)N3)cc1 (stereo unspecified)	–	–	–	·
O=C(CN1C(=O)NC2(CCCCC2)C1=O)Oc1ccc2ccc(=O)oc2c1	–	·	–	·
CCOC(=O)c1ccc(N2C(=O)c3n[nH]c(-c4cccs4)c3C2c2ccc(OC)cc2OC)cc1 (stereo unspecified)	-92	?	?	?
